Measured values: PubChem BioAssay
Activity calls are given as the source filed them.

Legend:
[1] = molecular target: Albumin (Bos taurus) (UniProt P02769); assay: bovine serum albumin binders on microarray, profiling panel, artefact control for SMM control protein annotation, biochemical, small-molecule microarray, Alexa647 label, 635/667 nm fluorescence (AID 1118); details: BSA-A647 binding, fluorescence 635 nm, higher = more signal;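 note: score merges 667 nm emission intensity and signal-to-noise per printed compound spot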
Chain of Albumin (Bos taurus) (P02769 whole entry, looked up): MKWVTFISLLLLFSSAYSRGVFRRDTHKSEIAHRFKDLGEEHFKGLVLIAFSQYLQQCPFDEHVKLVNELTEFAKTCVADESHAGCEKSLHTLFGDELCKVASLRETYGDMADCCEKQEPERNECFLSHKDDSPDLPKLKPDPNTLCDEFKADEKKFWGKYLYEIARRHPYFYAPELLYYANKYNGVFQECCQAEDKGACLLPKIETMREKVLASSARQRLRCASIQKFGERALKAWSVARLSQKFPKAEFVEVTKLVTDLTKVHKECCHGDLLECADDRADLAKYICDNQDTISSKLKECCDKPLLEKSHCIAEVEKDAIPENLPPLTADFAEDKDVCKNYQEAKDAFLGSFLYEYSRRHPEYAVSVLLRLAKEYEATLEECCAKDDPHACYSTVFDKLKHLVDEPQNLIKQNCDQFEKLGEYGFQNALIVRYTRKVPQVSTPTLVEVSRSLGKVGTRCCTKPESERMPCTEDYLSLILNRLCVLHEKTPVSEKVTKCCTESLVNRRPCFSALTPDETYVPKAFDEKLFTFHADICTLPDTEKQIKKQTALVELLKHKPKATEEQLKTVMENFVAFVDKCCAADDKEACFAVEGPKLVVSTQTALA

[2] = small-molecule microarray binders of probe aXIP, primary screen, biochemical, NeuroSMM set, 635/667 nm fluorescence (AID 1119); details: higher = more signal, called active from +8 up or from −8 down;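 note: probe is the protein aXip251-270 applied at 1 µg/mL to compound-printed slides; binding of probe to printed compounds measured as 667 nm fluorescence plus signal to noise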
[3] = small-molecule binders of probe aNOTCH3, primary screen, biochemical, small-molecule microarray, 635/667 nm fluorescence (AID 1120); details: higher = more signal;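 note: probe is a biotin-tagged antibody raised against NOTCH3 rather than NOTCH3 protein; score merges spot fluorescence near 667 nm with spot signal to noise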
[4] = small-molecule binders of probe aNOTCH2, primary screen, biochemical, small-molecule microarray, 635/667 nm fluorescence (AID 1121); details: higher = more signal;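 note: score merges feature fluorescence read at 667 nm with its signal to noise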
[5] = molecular target: Carbonic anhydrase 2 (Homo sapiens) (UniProt P00918); assay: CAII small-molecule binders, profiling panel, biochemical, small-molecule microarray, Alexa647-labelled CAII (AID 1122); details: CAII-A647 binding fluorescence, higher = more signal
[6] = COS7 lysate on small-molecule microarray, probe aHis, 635 nm (AID 1123); details: COS7 cell lysate, fluorescence, higher = more signal;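 note: z-score combines 667nm fluorescence intensity with signal-to-noise per printed compound spot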
[7] = compound binding in COS7 lysate, probe aLAP1, primary screen, cell lysate, small-molecule microarray (AID 1124); details: probe aLAP1, fluorescence, higher = more signal;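 note: lysate comes from COS7 cells expressing LAP1 and is applied at 0.3 µg/mL; score merges spot fluorescence near 667 nm with signal-to-noise over triplicate slides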
[8] = tested on: Sam68 (KHDRBS1); assay: Sam68 small-molecule binders, primary screen, biochemical, small-molecule microarray, 635 nm fluorescence (AID 1125); details: small-molecule microarray binding, higher = more signal;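 note: score merges 667 nm channel intensity with signal to noise over triplicate slides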
[9] = tested on: Chordin-like protein 2 (CHRDL2); assay: CHRDL2 small-molecule binders, primary screen, biochemical, small-molecule microarray, 635 nm fluorescence (AID 1126); details: small-molecule microarray binding, fluorescence 635 nm; higher = more signal;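 note: printed compound slides probed with Chrdl2 protein at 4 µg/mL for 1 h at 4 C; score merges 667 nm emission intensity with signal to noise over three replicate slides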
[10] = molecular target: Concanavalin-A (Canavalia ensiformis) (UniProt P02866); assay: ConA small-molecule binders, primary screen, artefact control for SMM control protein annotation, biochemical, small-molecule microarray, Alexa647 label, 635 nm (AID 1127); details: ConA-A647 binding fluorescence, higher = more signal;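 note: z combines 667 nm emission intensity with signal-to-noise across three replicate slides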
Chain of Concanavalin-A (Canavalia ensiformis) (P02866 whole entry, looked up): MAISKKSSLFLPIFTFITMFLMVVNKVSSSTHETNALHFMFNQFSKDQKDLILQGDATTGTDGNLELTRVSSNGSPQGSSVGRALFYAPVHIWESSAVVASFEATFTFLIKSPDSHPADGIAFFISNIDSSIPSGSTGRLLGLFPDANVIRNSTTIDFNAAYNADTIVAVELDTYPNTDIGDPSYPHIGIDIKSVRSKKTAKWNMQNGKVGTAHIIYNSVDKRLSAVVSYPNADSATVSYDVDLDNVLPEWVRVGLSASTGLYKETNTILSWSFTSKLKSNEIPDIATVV

[11] = anti-His antibody binders, primary screen, artefact control for SMM control protein annotation, biochemical, small-molecule microarray, 635 nm fluorescence (AID 1128); details: anti-His Alexa647 antibody binding, higher = more signal;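 note: score merges feature fluorescence with signal-to-noise for each printed compound spot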
[12] = tested on: Human papillomavirus type 1a E7 protein (residues 1-88); assay: HPV1a E7 small-molecule binders, primary screen, biochemical, small-molecule microarray, residues 1-88, 635 nm (AID 1129); details: small-molecule microarray binding, fluorescence 635 nm; higher = more signal
[13] = molecular target: Focal adhesion kinase 1 (Homo sapiens) (UniProt Q05397); assay: small-molecule microarray binders of FAK, primary screen, biochemical, 635/667 nm fluorescence, BSA, DTT (AID 1130); details: PTK2 binding, 635 nm fluorescence, higher = more signal;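 note: composite of spot emission at 667 nm and signal to noise over triplicate slides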
Chain of Focal adhesion kinase 1 (Homo sapiens) (Q05397 whole entry, looked up): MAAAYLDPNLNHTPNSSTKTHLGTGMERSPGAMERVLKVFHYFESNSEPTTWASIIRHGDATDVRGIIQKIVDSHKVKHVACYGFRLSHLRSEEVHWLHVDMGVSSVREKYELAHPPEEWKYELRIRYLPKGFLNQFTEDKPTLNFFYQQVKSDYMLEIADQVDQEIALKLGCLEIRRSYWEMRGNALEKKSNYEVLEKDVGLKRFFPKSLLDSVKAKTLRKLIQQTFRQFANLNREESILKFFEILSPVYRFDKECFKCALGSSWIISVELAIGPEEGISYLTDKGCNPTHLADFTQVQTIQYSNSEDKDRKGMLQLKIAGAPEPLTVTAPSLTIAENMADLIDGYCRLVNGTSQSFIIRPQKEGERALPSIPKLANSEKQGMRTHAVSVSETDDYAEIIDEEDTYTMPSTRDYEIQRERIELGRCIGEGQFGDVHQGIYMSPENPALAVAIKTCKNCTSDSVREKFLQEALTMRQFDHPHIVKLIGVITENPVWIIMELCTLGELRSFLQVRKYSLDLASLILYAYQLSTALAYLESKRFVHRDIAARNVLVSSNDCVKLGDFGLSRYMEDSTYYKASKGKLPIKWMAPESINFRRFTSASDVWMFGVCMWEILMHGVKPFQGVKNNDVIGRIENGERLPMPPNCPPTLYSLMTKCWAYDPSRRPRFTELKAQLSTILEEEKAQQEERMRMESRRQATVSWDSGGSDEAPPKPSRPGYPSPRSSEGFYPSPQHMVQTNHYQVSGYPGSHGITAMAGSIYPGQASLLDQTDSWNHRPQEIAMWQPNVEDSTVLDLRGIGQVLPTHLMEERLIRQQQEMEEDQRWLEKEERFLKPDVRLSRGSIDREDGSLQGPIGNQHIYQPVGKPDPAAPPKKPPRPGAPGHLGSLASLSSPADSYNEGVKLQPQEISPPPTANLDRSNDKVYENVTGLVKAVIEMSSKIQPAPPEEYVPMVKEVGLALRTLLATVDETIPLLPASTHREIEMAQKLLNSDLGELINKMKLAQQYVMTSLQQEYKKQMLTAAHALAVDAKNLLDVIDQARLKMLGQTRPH

[14] = tested on: Fibrinogen (Alexa647-labelled); assay: fibrinogen binders on compound microarrays, profiling panel, artefact control for SMM control-protein annotation, biochemical, small-molecule microarray, 635/667 nm fluorescence (AID 1131); details: fibrinogen-A647 binding fluorescence, higher = more signal;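 note: z-score merges 667 nm fluorescence with per-spot signal-to-noise over triplicate slides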
[15] = molecular target: Follistatin (Homo sapiens) (UniProt P19883); assay: follistatin binders on small-molecule microarrays, primary screen, biochemical, small-molecule microarray, 635/667 nm fluorescence (AID 1132); details: FST binding, 635 nm fluorescence, higher = more signal
Chain of Follistatin (Homo sapiens) (P19883 whole entry, looked up): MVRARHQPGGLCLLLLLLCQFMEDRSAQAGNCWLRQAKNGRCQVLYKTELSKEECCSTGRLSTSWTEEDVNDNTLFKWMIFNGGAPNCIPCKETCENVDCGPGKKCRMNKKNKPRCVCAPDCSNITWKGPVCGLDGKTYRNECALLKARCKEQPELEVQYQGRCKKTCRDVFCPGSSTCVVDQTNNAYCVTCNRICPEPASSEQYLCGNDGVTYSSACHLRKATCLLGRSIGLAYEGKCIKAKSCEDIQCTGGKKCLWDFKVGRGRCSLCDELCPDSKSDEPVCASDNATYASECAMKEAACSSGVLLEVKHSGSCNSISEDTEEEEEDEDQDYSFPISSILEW

[16] = molecular target: Fibroblast growth factor 2 (Homo sapiens) (UniProt P09038); assay: FGF2 binders on small-molecule microarrays, primary screen, biochemical, small-molecule microarray, 635/667 nm fluorescence (AID 1133); details: small-molecule microarray binding, FGF2, fluorescence 635/667; higher = more signal
Chain of Fibroblast growth factor 2 (Homo sapiens) (P09038 whole entry, looked up): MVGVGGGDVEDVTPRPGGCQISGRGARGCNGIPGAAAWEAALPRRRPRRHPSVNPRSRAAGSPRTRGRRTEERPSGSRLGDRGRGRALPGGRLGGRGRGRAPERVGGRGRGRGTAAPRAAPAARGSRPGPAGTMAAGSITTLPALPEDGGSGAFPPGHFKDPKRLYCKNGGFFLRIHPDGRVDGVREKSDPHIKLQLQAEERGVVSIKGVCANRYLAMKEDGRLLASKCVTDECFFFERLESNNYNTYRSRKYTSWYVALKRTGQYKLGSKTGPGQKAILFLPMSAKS

[17] = mitochondrial membrane potential change in A549 cells, profiling panel, cell-based, JC-1 fluorescence, basal, 24 h, 100 nL (AID 1138); details: higher = more signal;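 note: A549 lung adenocarcinoma cells under basal conditions with no added stimulus; test concentration not given here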
[18] = tested on: Lefty1; assay: Lefty1 binders on small-molecule microarrays, primary screen, biochemical, small-molecule microarray, 635/667 nm fluorescence (AID 1139); details: small-molecule microarray binding, fluorescence 635/667; higher = more signal
[19] = tested on: wheat germ agglutinin (Triticum aestivum), Alexa647-labelled; assay: wheat germ agglutinin binders on compound microarrays, profiling panel, artefact control for SMM control-protein annotation, biochemical, small-molecule microarray, 635/667 nm fluorescence (AID 1140); details: WGA-A647 binding, 635 nm fluorescence, higher = more signal;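 note: score merges 667 nm feature emission with signal to noise over triplicate slides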
[20] = molecular target: Luciferin 4-monooxygenase (Photinus pyralis) (UniProt P08659); assay: firefly luciferase enzyme inhibitors, primary screen, biochemical, luminescence, purified enzyme, 2006 set (AID 1141); details: SteadyGlo luminescence, 30 min, higher = more signal, called active from +8 up or from −8 down;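 note: cell-free assay with purified firefly luciferase at 100 ng per well in PBS; test concentration not given here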
Chain of Luciferin 4-monooxygenase (Photinus pyralis) (P08659 whole entry, looked up): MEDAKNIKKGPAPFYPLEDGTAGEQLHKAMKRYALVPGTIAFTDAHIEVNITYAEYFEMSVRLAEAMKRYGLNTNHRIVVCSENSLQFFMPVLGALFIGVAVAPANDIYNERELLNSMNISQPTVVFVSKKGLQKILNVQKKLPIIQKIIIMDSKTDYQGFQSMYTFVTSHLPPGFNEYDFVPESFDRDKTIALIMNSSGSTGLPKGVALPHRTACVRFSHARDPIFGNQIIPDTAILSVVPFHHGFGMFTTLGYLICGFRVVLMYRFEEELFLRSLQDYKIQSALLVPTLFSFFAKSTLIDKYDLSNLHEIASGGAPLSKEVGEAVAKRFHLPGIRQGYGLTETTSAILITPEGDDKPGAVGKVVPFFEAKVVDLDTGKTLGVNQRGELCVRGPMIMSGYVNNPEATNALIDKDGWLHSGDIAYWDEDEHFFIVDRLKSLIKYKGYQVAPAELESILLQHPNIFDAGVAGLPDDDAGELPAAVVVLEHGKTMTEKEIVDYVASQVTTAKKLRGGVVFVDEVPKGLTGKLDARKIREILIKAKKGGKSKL

| SMILES | composite z-score [1] | composite Z-score [2] | composite z-score [3] | composite z-score [4] | composite z-score [5] | composite z-score [6] | composite z-score [7] | composite z-score [8] | composite z-score [9] | composite z-score [10] | composite z-score [11] | composite z-score [12] | composite z-score [13] | composite z-score [14] | composite z-score [15] | composite z-score [16] | z-score [17] | composite z-score [18] | composite z-score [19] | z-score [20] |
| --- | --- | --- | --- | --- | --- | --- | --- | --- | --- | --- | --- | --- | --- | --- | --- | --- | --- | --- | --- | --- |
| C=CC[C@H](OC(=O)Nc1ccc(SC)cc1)c1ccc(O)c2ccccc12 | 0.923 | -0.285 (inactive) | 0.152 | -0.107 | 0.634 | 1.72 | 0.368 | 1.29 | 0.975 | 1.16 | 0.942 | 1.23 | 0.492 | 0.938 | 1.36 | 1.23 | -1.72 | 1.08 | 0.937 | -4.58 (inactive) |
| CC(C)=C1C(=O)C(c2ccccc2)=C2CN3C(=O)N(CCc4ccccc4)C(=O)[C@]3(Cc3ccc(C(F)(F)F)cc3)[C@H]21 | 0.682 | -0.355 (inactive) | 0.34 | 0.134 | 0.368 | 1.95 | 0.224 | -0.439 | -2.09 | -0.47 | -0.0822 | 0.566 | 1.01 | -0.0056 | 0.0359 | -1.29 | 1.57 | -1.16 | 0.8 | 0.359 (inactive) |
| COc1ccc(C#Cc2ccc3c(c2)[C@]2(C(=O)N3)[C@H](C(=O)O)[C@H]3C(=O)O[C@H](c4ccccc4)[C@H](c4ccccc4)N3[C@@H]2c2ccc(O)cc2)cc1 | 0.314 | -0.118 (inactive) | -0.243 | -0.0664 | 0.659 | 1.15 | 0.577 | 0.285 | -0.844 | -0.425 | -0.272 | 0.691 | 0.0564 | -0.142 | -0.474 | -0.521 | -2.42 | -0.422 | 0.208 | -1.01 (inactive) |
| COc1ccc([Si](C)(C)[C@H]2[C@H](CC(=O)N3Cc4ccccc4C[C@H]3CO)O[C@@]3(C(=O)N(Cc4ccc(N5CCOC5=O)cc4)c4ccccc43)[C@@H]2C)cc1 | -0.153 | 0.949 (inactive) | -0.0106 | -0.0249 | 0.444 | 0.591 | 0.246 | 1.33 | 1.32 | 1.05 | 1.14 | 0.923 | 0.109 | 0.339 | 1.32 | 1.39 | 0.516 | 1.22 | 0.396 | -0.246 (inactive) |
| COCCOC(=O)N1C(=O)[C@@]2(c3ccccc31)[C@H](C(=O)NC[C@H](O)c1ccccc1)[C@H]1C(=O)O[C@H](c3ccccc3)[C@H](c3ccccc3)N1[C@@H]2c1ccc(O)cc1 | -0.411 | 0.244 (inactive) | -0.198 | 0.0377 | 0.432 | 2.28 | 0.236 | 1.3 | 1.04 | 1.12 | 1.43 | 1.26 | 0.818 | 0.965 | 1.34 | 1.61 | -1.17 | 1.23 | 0.648 | 0.883 (inactive) |
| CC(C)C(CO)N1C(=O)[C@@H]2C3C(=O)OCCC/C=C\[C@H]3OC23C=CCN(c2ccc4ccccc4c2)C(=O)[C@@H]13 (stereo not given in full) | 0.974 | 0.503 (inactive) | -0.0716 | -0.156 | 0.941 | -0.201 | -0.18 | -1.02 | -1.28 | -0.612 | -0.236 | -0.696 | 0.374 | -1.62 | -0.0619 | -1.02 | 0.723 | 0.0124 | 0.562 | -0.526 (inactive) |
| [N-]=[N+]=Nc1ccccc1C[C@@]1(C(=O)NCCN2CCOCC2)N=C(c2ccc(OCCCO)cc2)O[C@@H]1c1ccccc1N=[N+]=[N-] | 0.832 | -0.0662 (inactive) | 0.351 | -0.0211 | 0.556 | 2.51 | 0.865 | 1.3 | -0.198 | 1.04 | 2.81 | 1.24 | 0.587 | 0.989 | 1.2 | 0.752 | -0.381 | 0.383 | 0.898 | -1.71 (inactive) |
| CC(C)N1C(=O)C[C@@](C(=O)O)(c2ccc([N+](=O)[O-])cc2)[C@H]1c1ccc(CO)cc1 | -0.795 | 0.589 (inactive) | -0.0947 | -0.0586 | 0.754 | 1.52 | 0.0273 | 0.69 | -1.25 | 0.279 | 0.0886 | -0.619 | -0.0404 | -1.14 | -0.82 | -0.798 | 0.993 | -1.12 | -0.76 | -1.03 (inactive) |
| CC(C)[Si]1(C(C)C)OCc2cc(-c3ccc(-c4ccc(Cl)c(Cl)c4)o3)nc(-c3ccccc3)c21 | 0.566 | 0.131 (inactive) | -0.235 | -0.234 | -0.895 | -0.77 | -0.714 | -1.53 | -0.541 | -0.746 | -0.534 | -1.65 | -0.838 | -1.32 | -0.751 | -0.94 | -0.447 | -0.21 | -0.0496 | -1.07 (inactive) |
| COc1cc(OC)c(C(O)C2C=CC3C(=O)N(Cc4ccccc4)C(=O)C3N2n2cnnc2)cc1Br (stereo not given) | 0.725 | -0.395 (inactive) | 0.056 | -0.0398 | 0.377 | 1.64 | 0.953 | 1.2 | -1.15 | 0.756 | 2.21 | 1.17 | 0.381 | 0.973 | 1.03 | -0.148 | -1.08 | 0.363 | 1.02 | 0.647 (inactive) |
